This note sets out measurements from PubChem BioAssay.

Structures are written as SMILES. Active and inactive are the calls of the source. Unless noted, the rule behind the calls is not given here.

Assay [1] can be described thus: HepG2 liver cancer cell viability effects, profiling panel, resazurin fluorescence, 24 h, PK04 Diversity Set (AID 1172). The note with it: higher = more signal. In general terms: Alamar Blue is a resazurin reagent that responds to reducing activity.
Assay [2] in a line: basal S. cerevisiae growth modulation, no modifier, primary screen, OD600, strain BY4716, 24 h, basal condition (AID 1173). The note with it: OD600, 24 h, higher = more signal, called active from +8 up or from −8 down.
The nature of assay [3]: MM1S myeloma cell viability, profiling panel, resazurin fluorescence, basal, 24 h, PK04 Diversity Set (AID 1174).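 Note: MM1S multiple myeloma cell line.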 Particulars: higher = more signal, called active from +8 up or from −8 down.
Assay [4] deals with Dihydroorotate dehydrogenase (quinone), mitochondrial (Plasmodium falciparum (isolate 3D7)) (UniProt Q08210). Briefly: PfDHODH enzyme inhibitors, primary screen, biochemical, C-terminal His tag, absorbance 600 nm (AID 1175).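 Note: recombinant parasite enzyme with a five histidine tag at its C terminus.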 Particulars: DCIP absorbance 600 nm, higher = more signal, called active from +8 up or from −8 down.
Assay [5] in a line: P. aeruginosa biofilm formation inhibitors, primary screen, strain PAO1, LB-PBS medium, absorbance 600 nm (AID 1176). The note with it: P. aeruginosa PAO1 growth/biofilm, A600, 12 h; higher = more signal.
Assay [6] can be described thus: S. cerevisiae RM11-1a growth modifiers, primary screen, strain RM11-1a, OD600, basal, 24 h (AID 1177).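 Note: cultures grown under basal conditions with no added stressor.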 The note with it: OD600, 24 h, higher = more signal, called active from +8 up or from −8 down.
Assay [7] in a line: E. coli acrAB mutant growth effects, primary screen, E. coli filamentation inducers, strain DRC39, OD650, 24 h (AID 1178).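 Note: growth measured as culture turbidity by optical density at 650 nm.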 The note with it: higher = more signal, called active from +8 up or from −8 down.
Assay [8] is described as follows: E. coli acrAB mutant growth effects, primary screen, E. coli filamentation inducers, strain DRC39, OD650, 48 h (AID 1179).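 Note: screen aims at cell division blockers that make cells filament.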 The note with it: E. coli DRC39 delta-acrAB growth, higher = more signal, called active from +8 up or from −8 down.
Assay [9] can be described thus: RPMI8226 myeloma cell viability, profiling panel, resazurin fluorescence, basal, 24 h, PK04 Diversity Set (AID 1180).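 Note: RPMI8826 multiple myeloma cell line at 5000 cells per well.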 Particulars: higher = more signal.
Assay [10] deals with E3 ubiquitin-protein ligase XIAP (Homo sapiens) (UniProt P98170). In words: XIAP binders, primary screen, biophysical, small-molecule microarray, fluorescence 635 nm (AID 1181).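 Note: score merges 667 nm emission and signal to noise over triplicate slides.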 The note with it: small-molecule microarray binding, higher = more signal.
Assay [11] relates to XIP peptide (Xip251-270) binding. Briefly: small-molecule binders of XIP peptide, primary screen, biochemical, small-molecule microarray, fluorescence 635/667 nm, 0.1 µg/mL protein (AID 1182). The note with it: fluorescent protein binding, 635 nm, higher = more signal, called active from +8 up or from −8 down.
Another assay relates to XIP peptide (Xip251-270). In words: small-molecule binders of XIP peptide, primary screen, biochemical, small-molecule microarray, fluorescence 635/667 nm, 0.5 µg/mL protein (AID 1183). Particulars: small-molecule microarray binding, fluorescence 635 nm; higher = more signal.
Assay [12] in a line: Plasmodium falciparum growth inhibition, primary screen, strain 3D7, DAPI fluorescence, 100 nL (AID 1184).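 Note: parasites grown inside human red blood cells in medium with human serum.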 Particulars: P. falciparum 3D7 growth, 3 d, higher = more signal.
Assay [13] deals with Homeobox protein Hox-A13 (Mus musculus) (UniProt Q62424). In words: inhibitors of HoxA13-DNA binding, primary screen, biochemical, fluorescence polarization, labeled oligonucleotide (AID 1185). The note with it: 15 min, higher = more signal, called active from +8 up or from −8 down.
The nature of assay [14]: inhibitors of hydroxyurea-induced Chk1 phosphorylation, primary screen, imaging, HeLa, phospho-Chk1 antibody, percent positive cells (AID 1186). Particulars: hydroxyurea-induced phospho-Chk1 immunofluorescence imaging, higher = more signal.
Assay [15] can be described thus: inhibitors of hydroxyurea-induced Chk1 phosphorylation, primary screen, imaging, HeLa, phospho-Chk1 nuclear intensity (AID 1187). Particulars: hydroxyurea-induced phospho-Chk1 immunofluorescence imaging, higher = more signal.

Dihydroorotate dehydrogenase (quinone), mitochondrial (Plasmodium falciparum (isolate 3D7)), sequence (Q08210 whole entry, looked up): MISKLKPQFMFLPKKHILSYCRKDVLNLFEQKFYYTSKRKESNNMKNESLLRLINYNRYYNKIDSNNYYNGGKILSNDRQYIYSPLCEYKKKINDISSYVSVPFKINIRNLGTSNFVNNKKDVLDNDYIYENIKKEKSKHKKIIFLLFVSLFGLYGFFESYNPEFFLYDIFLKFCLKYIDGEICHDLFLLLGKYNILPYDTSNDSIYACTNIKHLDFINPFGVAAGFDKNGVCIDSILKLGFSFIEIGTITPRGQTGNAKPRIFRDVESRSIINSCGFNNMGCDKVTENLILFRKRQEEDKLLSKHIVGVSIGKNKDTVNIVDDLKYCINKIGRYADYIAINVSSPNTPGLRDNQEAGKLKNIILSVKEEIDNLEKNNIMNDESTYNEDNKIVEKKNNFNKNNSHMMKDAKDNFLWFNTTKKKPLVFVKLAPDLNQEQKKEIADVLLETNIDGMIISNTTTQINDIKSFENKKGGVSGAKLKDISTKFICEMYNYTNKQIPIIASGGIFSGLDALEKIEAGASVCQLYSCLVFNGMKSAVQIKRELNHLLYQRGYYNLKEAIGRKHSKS
Homeobox protein Hox-A13 (Mus musculus), sequence (Q62424 whole entry, looked up): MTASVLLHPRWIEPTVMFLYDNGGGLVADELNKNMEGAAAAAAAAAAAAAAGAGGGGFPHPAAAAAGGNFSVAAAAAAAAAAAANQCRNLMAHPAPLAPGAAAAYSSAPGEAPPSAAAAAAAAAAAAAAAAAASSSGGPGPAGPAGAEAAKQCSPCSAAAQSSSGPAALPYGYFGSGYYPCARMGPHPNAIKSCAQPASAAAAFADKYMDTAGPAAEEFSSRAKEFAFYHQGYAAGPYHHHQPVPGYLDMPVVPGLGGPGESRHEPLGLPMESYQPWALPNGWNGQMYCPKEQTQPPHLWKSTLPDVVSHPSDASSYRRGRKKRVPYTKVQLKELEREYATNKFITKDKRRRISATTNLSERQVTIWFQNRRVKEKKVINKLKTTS
E3 ubiquitin-protein ligase XIAP (Homo sapiens), sequence (P98170 whole entry, looked up): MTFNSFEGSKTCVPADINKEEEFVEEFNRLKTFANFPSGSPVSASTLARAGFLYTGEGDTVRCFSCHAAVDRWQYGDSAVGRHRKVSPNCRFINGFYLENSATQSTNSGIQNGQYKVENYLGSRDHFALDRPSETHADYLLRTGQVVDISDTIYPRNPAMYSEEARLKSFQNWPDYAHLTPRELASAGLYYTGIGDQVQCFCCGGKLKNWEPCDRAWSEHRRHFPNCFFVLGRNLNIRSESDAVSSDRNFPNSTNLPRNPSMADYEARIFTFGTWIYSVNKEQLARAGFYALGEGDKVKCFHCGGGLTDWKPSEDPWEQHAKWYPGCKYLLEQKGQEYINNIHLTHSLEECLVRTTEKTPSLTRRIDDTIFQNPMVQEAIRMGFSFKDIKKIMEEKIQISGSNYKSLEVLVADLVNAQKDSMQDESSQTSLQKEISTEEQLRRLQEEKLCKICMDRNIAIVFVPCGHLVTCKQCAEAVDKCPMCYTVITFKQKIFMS

With `C[C@H]1C2[C@H](Cc3ccccc3)NC(=O)[C@]23C(=O)NCC(=O)N2CCC[C@H]2C(=O)NC/C=C\C/C=C/C3[C@@H]2O[C@]12C` (some centres undefined), the z-score in assay [1] is 0.825; in assay [2] it was -1.82 (inactive); in assay [3], 0.741 (inactive); in assay [5], -0.14 (inactive); in assay [6], -0.939 (inactive); in assay [7], 1.02 (inactive). Also, the z-score was 0.741 (inactive) in assay [8]; 1.05 in assay [9]; 0.876 in assay [12]; -2.22 (inactive) in assay [13]; 0.353 (inactive) in [14]; 0.133 (inactive) in assay [15]. In addition, the composite z-score in [4] was -0.173 (inactive); in assay [10], -0.258; in [11] it was 0.358 (inactive); with XIP peptide (Xip251-270) it was 0.341.
For the compound `COCCOC(=O)N1C(=O)[C@@]2(c3cc(C#CC4=CCCCC4)ccc31)[C@H](c1ccccc1OCCO)N1[C@H](c3ccccc3)[C@H](c3ccccc3)OC(=O)[C@H]1[C@@H]2C(N)=O`, the z-score in assay [1] was -0.625; in assay [2] it was -0.431 (inactive); in assay [3], -2.78 (inactive); in assay [5], 1.06 (inactive); in [6], 0.486 (inactive); in assay [7] it was 0.484 (inactive). Further, the z-score in [8] is -0.955 (inactive); in [9], -5.01; in [12], -2.27; in assay [13] it was -0.721 (inactive); in [14], -0.254 (inactive); in assay [15] it was -0.167 (inactive). The composite z-score was -0.176 (inactive) in assay [4], 0.126 in [10], -0.0632 (inactive) in assay [11] and 0.558 in the assay with XIP peptide (Xip251-270).
For `COc1ccc(CCNC(=O)[C@@]2(Sc3ccc(C)cc3)CC(=O)N(Cc3cc(C(F)(F)F)cc(C(F)(F)F)c3)[C@@H]2c2ccc(CO)cc2)cc1`, the z-score in assay [1] was -0.392; in assay [2], -1.01 (inactive); in assay [3], -0.378 (inactive); in assay [5], 0.112 (inactive); in assay [6] it was -0.83 (inactive); in [7] it was 0.0664 (inactive). Also, the z-score was -0.331 (inactive) in assay [8]; -0.395 in assay [9]; 0.264 in assay [12]; -2.57 (inactive) in assay [13]; 0.132 (inactive) in assay [14]; 0.282 (inactive) in assay [15]. For the same compound, the composite z-score in assay [4] is -0.61 (inactive); in assay [10], 0.536; in [11], -0.461 (inactive); in the assay with XIP peptide (Xip251-270) it was 0.705.
Take `C=CC[C@]1(C(=O)NCCCOC)N=C(c2ccc(OCCCO)cc2)O[C@H]1c1ccccc1`: the z-score in assay [1] was 0.998; in assay [2] it was -0.96 (inactive); in assay [3] it was 0.619 (inactive); in assay [5] it was -0.661 (inactive); in assay [6], 0.0543 (inactive); in assay [7], 0.178 (inactive). Besides, the z-score was 0.735 (inactive) in [8]; 1.36 in assay [9]; -0.67 in [12]; -6.7 (inactive) in [13]; -0.132 (inactive) in assay [14]; 0.0245 (inactive) in [15]. Further, the composite z-score in [4] is -0.205 (inactive); in [10] it was 0.102; in assay [11] it was 0.227 (inactive); with XIP peptide (Xip251-270), 0.659.
Take `CN(C)CCCC[C@@H]1NC(=O)[C@H]2C[C@@H](C(=O)O)[C@@H](c3cccc(OCCO)c3)N2C1=O`: the z-score in assay [1] was 0.629; in assay [2], -1.12 (inactive); in [3], 0.499 (inactive); in [5] it was -0.0185 (inactive); in [6], -0.452 (inactive); in assay [7], -0.0925 (inactive). The z-score in assay [8] is -0.151 (inactive); in assay [9], 0.546; in assay [12] it was -0.133; in assay [13] it was -1.71 (inactive); in assay [14], -0.791 (inactive); in assay [15], -0.55 (inactive). Besides, the composite z-score is -0.614 (inactive) in assay [4], 0.332 in [10], 0.432 (inactive) in [11] and 0.288 in the assay on XIP peptide (Xip251-270).
Regarding `C[C@H]1NC(=O)C([C@@H](C)OCc2ccccc2)NC(=O)[C@@]23C(=O)N[C@@H](Cc4ccccc4)C2[C@H](C)[C@@]2(C)O[C@H]2C3/C=C/C/C=C\CNC1=O` (some centres undefined), the z-score was -0.588 in [1]; 0.481 (inactive) in assay [2]; 0.178 (inactive) in [3]; 0.13 (inactive) in [5]; 0.787 (inactive) in assay [6]; 0.979 (inactive) in assay [7]. The z-score in [8] is 0.545 (inactive); in [9] it was 0.472; in assay [12] it was -2.93; in [13] it was -6.74 (inactive); in assay [14], 0.314 (inactive); in [15], 0.451 (inactive). In addition, the composite z-score is 0.369 (inactive) in assay [4], -0.381 in [10], -0.113 (inactive) in [11] and -0.417 with XIP peptide (Xip251-270).
Regarding `C=C(CC1([C@@H](NP(=O)(c2ccccc2)c2ccccc2)[C@H]2C[C@@H]2CCN(C(=O)OCC)S(=O)(=O)c2ccc(C)cc2)CC1)c1ccccc1`, the z-score in assay [1] was 0.716; in assay [2], 1.97 (inactive); in [3], -1.59 (inactive); in assay [5], 0.687 (inactive); in assay [6], 1.52 (inactive); in [7], 0.104 (inactive). Further, the z-score is -0.194 (inactive) in assay [8]; -1.05 in [9]; -1.75 in assay [12]; -2.18 (inactive) in assay [13]; -0.215 (inactive) in [14]; -0.0171 (inactive) in [15]. In addition, the composite z-score was 0.0407 (inactive) in assay [4], 0.303 in [10], 0.43 (inactive) in assay [11] and 0.666 with XIP peptide (Xip251-270).
`O=C1c2ccccc2[C@](Cc2ccccc2I)(C(=O)O)[C@H](c2ccc(CO)cc2)N1Cc1ccccc1`: the z-score is -0.52 in assay [1]; -1.72 (inactive) in assay [2]; -0.427 (inactive) in assay [3]; -0.121 (inactive) in assay [5]; -2.09 (inactive) in assay [6]; 0.656 (inactive) in assay [7]. Also, the z-score in [8] was 1.39 (inactive); in assay [9], -0.831; in assay [12], 0.387; in assay [13] it was -4.44 (inactive); in [14] it was -0.422 (inactive); in assay [15], -0.204 (inactive). Moreover, the composite z-score in [4] was -5.63 (inactive); in assay [10] it was 0.147; in [11] it was 0.947 (inactive); in the assay on XIP peptide (Xip251-270), 0.754.
Turning to `C#CCN=C(N)N`, the z-score was -0.0276 in [1]; -0.639 (inactive) in assay [2]; 0.111 (inactive) in assay [3]; 0.845 (inactive) in assay [5]; -0.491 (inactive) in assay [6]; -0.383 (inactive) in assay [7]. In addition, the z-score is -0.079 (inactive) in assay [8]; 0.0428 in [9]; -0.624 in assay [12]; -0.327 (inactive) in assay [13]; -0.351 (inactive) in [14]; -0.447 (inactive) in assay [15]. The composite z-score was -0.377 (inactive) in [4], 0.155 in [10], 0.189 (inactive) in assay [11] and 0.391 in the assay with XIP peptide (Xip251-270).
